# According to PubChem BioAssay (Tox21):
# Values joined by “and” are separate entries in the source; they are usually repeats but may differ in a detail not shown here. Identical values can stand only once. Inconclusive results are not listed. Where a call stands in place of a potency, no number is given. A number with no mark means an inactive call. Active and inactive are the calls of the source. Unless noted, calls follow the shape of the dose curve; as a rule, active = well fitted curve in the direction sought with a large enough effect in the repeat runs; inconclusive = weak or mixed curves; inactive = no such curve, though single readings can be large; an effect the other way counts as inactive or inconclusive.
# Legend:
# [1] = qHTS assay to identify small molecule antagonists of the estrogen related receptor (ERR) signaling pathway from Tox21 library - cell viability counter screen (AID 1224834); also: nearly all actives have a fitted effect of over 30% in size; also: potency is read from the fitted curve at half-maximal effect
# How it was run: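 ERR reporter cells, 2,000 per well, rested 6 h, then exposed to compound in DMSO for 17.5 hours at 37 C. Viability read as fluorescence after 30 min with CellTiter-Fluor.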
# [2] = molecular target: Luciferin 4-monooxygenase (Photinus pyralis) (UniProt P08659); test: qHTS assay to identify small molecule inhibitors of firefly luciferase (AID 1224835); also: nearly all actives have a fitted effect of over 25% in size; also: potency is read from the fitted curve at half-maximal effect; as to activity change, negative = inhibition: series mostly up to about 120 µM
# Luciferin 4-monooxygenase (Photinus pyralis), sequence (P08659 whole entry, looked up): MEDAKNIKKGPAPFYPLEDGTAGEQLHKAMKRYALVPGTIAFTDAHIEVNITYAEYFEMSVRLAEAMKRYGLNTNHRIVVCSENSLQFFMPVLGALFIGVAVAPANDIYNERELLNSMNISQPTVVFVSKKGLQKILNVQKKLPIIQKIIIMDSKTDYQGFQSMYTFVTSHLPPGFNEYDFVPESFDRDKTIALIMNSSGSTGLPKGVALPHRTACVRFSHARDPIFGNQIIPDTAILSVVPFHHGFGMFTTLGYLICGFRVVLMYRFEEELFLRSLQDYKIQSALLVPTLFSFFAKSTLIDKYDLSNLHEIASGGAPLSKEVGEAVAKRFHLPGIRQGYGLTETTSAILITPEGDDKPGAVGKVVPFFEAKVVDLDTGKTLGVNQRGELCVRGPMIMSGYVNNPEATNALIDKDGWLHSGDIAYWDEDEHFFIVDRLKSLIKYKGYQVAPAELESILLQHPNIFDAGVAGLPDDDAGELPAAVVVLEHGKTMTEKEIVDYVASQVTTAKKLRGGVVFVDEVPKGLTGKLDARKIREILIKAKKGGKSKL
# How it was run: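 Quantitative HTS format; KM concentrations of both substrates. Purified P. pyralis FLuc activity quantified from luminescence images.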
# [3] = qHTS assay to identify small molecule agonists of the constitutive androstane receptor (CAR) signaling pathway - cell viability counter screen (AID 1224836); also: nearly all actives have a fitted effect of over 45% in size; also: potency is read from the fitted curve at half-maximal effect; as to viability change, negative = cytotoxic: series mostly up to about 92 µM
# How it was run: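 Compound titrations (15 concentrations) went onto HepG2-CYP2B6-hCAR cells 4 h after seeding, alongside PK11195 at a final 0.75 uM; a 23 h, 37 C/5% CO2 incubation preceded CellTiter-Fluor viability measurement.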
# [4] = qHTS assay to identify small molecule antagonists of the constitutive androstane receptor (CAR) signaling pathway - cell viability counter screen (AID 1224837); also: nearly all actives have a fitted effect of over 45% in size; also: potency is read from the fitted curve at half-maximal effect; as to activity change, negative = cytotoxicity: series mostly up to about 92 µM
# How it was run: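 HepG2 cells stably carrying hCAR and CYP2B6-2.2kb reporter, stimulated with 50 nM CITCO and compounds at 15 concentrations for 23 h at 37 C. Viability measured by CellTiter-Fluor fluorescence.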
# [5] = molecular target: Nuclear receptor subfamily 1 group I member 3 (Homo sapiens) (UniProt Q14994); test: qHTS assay to identify small molecule antagonists of the constitutive androstane receptor (CAR) signaling pathway (AID 1224838); also: nearly all actives have a fitted effect of over 40% in size; also: potency is read from the fitted curve at half-maximal effect
# Nuclear receptor subfamily 1 group I member 3 (Homo sapiens), sequence (Q14994 whole entry, looked up): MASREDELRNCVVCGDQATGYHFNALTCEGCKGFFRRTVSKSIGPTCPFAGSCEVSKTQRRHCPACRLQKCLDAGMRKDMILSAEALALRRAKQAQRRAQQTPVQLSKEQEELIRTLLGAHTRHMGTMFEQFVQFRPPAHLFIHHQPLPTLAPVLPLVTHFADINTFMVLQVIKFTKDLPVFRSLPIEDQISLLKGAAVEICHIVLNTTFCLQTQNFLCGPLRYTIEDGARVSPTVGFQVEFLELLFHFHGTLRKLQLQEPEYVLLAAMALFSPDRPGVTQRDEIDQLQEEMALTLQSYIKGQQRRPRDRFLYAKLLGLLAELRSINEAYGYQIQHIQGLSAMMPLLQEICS
# How it was run: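 HepG2 cells stably carrying hCAR and a CYP2B6-2.2kb luciferase reporter, seeded 4 hrs before compound (15 concentrations). Stimulated with 50 nM CITCO for 24 hr at 37 C. ONE-Glo luminescence read after 30 min at room temperature.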
# [6] = molecular target: Nuclear receptor subfamily 1 group I member 3 (Homo sapiens) (UniProt Q14994); test: qHTS assay to identify small molecule agonists of the constitutive androstane receptor (CAR) signaling pathway (AID 1224839); also: series mostly up to about 92 µM; nearly all actives have a fitted effect of over 15% in size
# How it was run: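 In this screen, CAR-driven CYP2B6 promoter activity is measured by luminescence in HepG2-CYP2B6-hCAR cells after 24 h with test compounds and 0.75 uM PK11195 (final concentration).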
# [7] = qHTS assay to identify small molecule antagonists of the estrogen related receptor signaling pathway with the pleiotropic PPARgamma coactivator (PGC) from Tox21 10K library - cell viability counter screen (AID 1224840; active = well fitted cell-killing curve with a large enough effect in the repeat runs, not every such curve was filed as active; also: nearly all actives have a fitted effect of over 40% in size; also: potency is read from the fitted curve at half-maximal effect)
# How it was run: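 PGC/ERR cells (2,000/well) plated 6 h, then compound-treated for 17.5 h at 37 C. Viability measured by CellTiter-Fluor fluorescence after 30 min at 37 C, multiplexed with the pathway assay.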
# [8] = qHTS assay to identify small molecule antagonists of the estrogen related receptor signaling pathway with the pleiotropic PPARgamma coactivator (PGC) from Tox21 10K library (AID 1224841; call rule not given here; also: series mostly up to about 92 µM; actives are mostly falling curves and most rising ones were filed inactive; nearly all actives have a fitted effect of over 50% in size)
# How it was run: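 PGC/ERR cell line, 2,000 cells/well, pre-incubated 6 hours at 37 C, then exposed to compounds for 18 hours at 37 C; luciferase read with One-Glo luminescence after 30 min at room temperature.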
# [9] = qHTS assay to identify small molecule agonists of the estrogen related receptor signaling pathway with the pleiotropic PPARgamma coactivator (PGC) from Tox21 10K library (AID 1224842); also: nearly all actives have a fitted effect of over 15% in size
# How it was run: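 PGC/ERR reporter cells (NTP line) were seeded 2,000 per well, rested 6 h at 37 C/5% CO2, then pin-dosed with compounds in DMSO for 18 h at 37 C; luciferase read by One-Glo luminescence after 30 min at room temperature.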
# [10] = molecular target: Thyrotropin receptor (Homo sapiens) (UniProt P16473); test: qHTS assay to identify small molecule agonists of the thyroid stimulating hormone receptor (TSHR) signaling pathway (AID 1224843; calls by dose curve; also: nearly all actives have a fitted effect of over 45% in size)
# Thyrotropin receptor (Homo sapiens), sequence (P16473 whole entry, looked up): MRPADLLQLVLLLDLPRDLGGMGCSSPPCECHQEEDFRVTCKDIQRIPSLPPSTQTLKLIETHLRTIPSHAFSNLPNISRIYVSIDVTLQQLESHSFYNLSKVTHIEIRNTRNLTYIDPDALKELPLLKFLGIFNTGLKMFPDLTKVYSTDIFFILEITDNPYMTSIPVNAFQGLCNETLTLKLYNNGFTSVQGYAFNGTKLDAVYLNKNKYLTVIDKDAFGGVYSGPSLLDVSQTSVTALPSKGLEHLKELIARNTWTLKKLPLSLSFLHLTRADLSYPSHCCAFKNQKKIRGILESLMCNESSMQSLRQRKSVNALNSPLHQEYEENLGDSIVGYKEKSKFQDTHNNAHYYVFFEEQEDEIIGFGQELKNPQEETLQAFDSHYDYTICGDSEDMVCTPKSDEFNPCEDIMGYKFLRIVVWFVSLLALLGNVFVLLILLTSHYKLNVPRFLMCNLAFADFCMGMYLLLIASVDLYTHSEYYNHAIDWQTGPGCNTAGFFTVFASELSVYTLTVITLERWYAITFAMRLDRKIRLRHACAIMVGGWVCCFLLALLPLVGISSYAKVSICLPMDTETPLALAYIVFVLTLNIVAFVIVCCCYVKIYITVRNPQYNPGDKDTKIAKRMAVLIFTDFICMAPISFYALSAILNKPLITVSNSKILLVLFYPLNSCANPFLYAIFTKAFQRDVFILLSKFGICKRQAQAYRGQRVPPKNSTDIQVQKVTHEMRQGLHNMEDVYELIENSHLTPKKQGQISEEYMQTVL
# How it was run: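 Cell line HEK293 with TSHR; density 800/well. Exposure 30 min RT. Readout HTRF cAMP (cAMP-d2/anti-cAMP-cryptate), 1 h RT before reading.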
smiles,measurement,setting,value
O=C(O)c1cc(=O)c2ccccc2o1,Potency,[1],inactive
same,Potency,[2],inactive
same,Potency,[3],inactive
same,Potency,[4],inactive
same,Potency,[5],inactive
same,Potency,[6],inactive
same,Potency,[7],inactive
same,Potency,[8],inactive
same,Potency,[9],inactive
same,Potency,[10],inactive
CC(=O)c1ccc(C(C)=O)cc1,Potency,[1],inactive
same,Potency,[2],inactive
same,Potency,[3],inactive
same,Potency,[4],inactive
same,Potency,[5],inactive
same,Potency,[6],inactive
same,Potency,[7],inactive
same,Potency,[8],inactive
same,Potency,[9],inactive
same,Potency,[10],inactive
CN(C)c1ccc(C(=C2C=CC(=[N+](C)C)C=C2)c2ccc(N(C)C)cc2)cc1,Potency,[1],9.64 µM (active) and 12.2 µM (active) and 13.3 µM (active)
same,Potency,[2],17.7 µM (active) and 35.6 µM (active) and 17.4 µM (active)
same,Potency,[3],7.66 µM (active) and 6.86 µM (active) and 5.96 µM (active)
same,Potency,[4],8.59 µM (active) and 7.7 µM (active) and 5.31 µM (active)
same,Potency,[5],27.2 µM (active) and 27.3 µM (active) and 13.3 µM (active)
same,Potency,[6],inactive
same,Potency,[7],9.64 µM (active) and 4.33 µM (active) and 11.9 µM (active)
Nc1nc(N)nc(-c2cc(Cl)ccc2Cl)n1,Potency,[1],inactive
same,Potency,[2],inactive
same,Potency,[3],inactive
same,Potency,[4],inactive
same,Potency,[5],inactive
same,Potency,[6],inactive
same,Potency,[7],inactive
Cc1cc(-n2nc3ccc(Cl)cc3n2)c(O)c(C(C)(C)C)c1,Potency,[1],inactive
same,Potency,[2],inactive
same,Potency,[3],inactive
same,Potency,[4],inactive
same,Potency,[5],inactive
same,Potency,[6],inactive
same,Potency,[7],inactive
same,Potency,[8],inactive
same,Potency,[9],inactive
same,Potency,[10],inactive
C1CCC(SSC2CCCCC2)CC1,Potency,[1],inactive
same,Potency,[2],inactive
same,Potency,[3],inactive
same,Potency,[4],inactive
same,Potency,[5],inactive
same,Potency,[6],inactive
same,Potency,[7],inactive
same,Potency,[8],inactive
same,Potency,[9],inactive
same,Potency,[10],inactive
O=C(O)c1cccc(C(F)(F)F)c1,Potency,[1],inactive
same,Potency,[2],inactive
same,Potency,[3],inactive
same,Potency,[4],inactive
same,Potency,[5],inactive
same,Potency,[6],inactive
same,Potency,[7],inactive
same,Potency,[8],inactive
same,Potency,[9],inactive
same,Potency,[10],inactive
CCc1ccc(Br)cc1,Potency,[1],inactive
same,Potency,[2],inactive
same,Potency,[3],inactive
same,Potency,[4],inactive
same,Potency,[5],inactive
same,Potency,[6],inactive
same,Potency,[7],inactive
same,Potency,[8],inactive
same,Potency,[9],inactive
same,Potency,[10],inactive
CCOC(=O)c1ccc(C2CCC(NC[C@H](O)COc3ccc(O)c(NS(C)(=O)=O)c3)CC2)cc1 (some centres undefined),Potency,[1],63.3 µM (active)
same,Potency,[2],inactive
same,Potency,[3],inactive
same,Potency,[4],inactive
same,Potency,[5],inactive
same,Potency,[6],inactive
same,Potency,[7],63.3 µM (active)
same,Potency,[8],inactive
same,Potency,[9],inactive
CC(C)Cn1cnc2c(N)nc3ccccc3c21,"viability change, negative = cytotoxic",[1],-3.99% [at 19 µM]
same,"activity change, negative = inhibition",[2],5.54% [at 23.6 µM]
same,"viability change, negative = cytotoxic",[3],-20.4% [at 19 µM]
same,"activity change, negative = cytotoxicity",[4],-10.6% [at 19 µM]
same,"activity, negative = inhibition",[5],27.4% [at 19 µM]
same,activation,[6],6.88% [at 19 µM]
same,"viability change, negative = cytotoxic",[7],16.3% [at 19 µM]
same,"activity, negative = inhibition",[8],23.8% [at 19 µM]
same,activation,[9],6.35% [at 19 µM]
same,activation,[10],14.2% [at 19 µM]
OC[C@@H](O)[C@@H](O)CO,Potency,[1],inactive
same,Potency,[2],inactive
same,Potency,[3],inactive
same,Potency,[4],inactive
same,Potency,[5],inactive
same,Potency,[6],inactive
same,Potency,[7],inactive
same,Potency,[8],inactive
same,Potency,[9],inactive
same,Potency,[10],inactive
CCCCCCOC(=O)C(C)CC (centres undefined),Potency,[1],inactive
same,Potency,[2],inactive
same,Potency,[3],inactive
same,Potency,[4],inactive
same,Potency,[5],inactive
same,Potency,[6],inactive
same,Potency,[7],inactive
same,Potency,[8],inactive
same,Potency,[9],inactive
same,Potency,[10],inactive
CCOC(=O)NNc1ccc(N(CC)CC(C)O)nn1 (centres undefined),Potency,[1],inactive
same,Potency,[2],inactive
same,Potency,[3],inactive
same,Potency,[4],inactive
same,Potency,[5],inactive
same,Potency,[6],inactive
same,Potency,[7],inactive
same,Potency,[8],inactive
same,Potency,[9],inactive
same,Potency,[10],inactive
C[C@@H](O)[C@H](N)C(=O)O,"viability change, negative = cytotoxic",[1],0.354% [at 19 µM]
same,"activity change, negative = inhibition",[2],1.37% [at 23.6 µM]
same,"viability change, negative = cytotoxic",[3],-1.25% [at 19 µM]
same,"activity change, negative = cytotoxicity",[4],9.9% [at 19 µM]
same,"activity, negative = inhibition",[5],17.3% [at 19 µM]
same,activation,[6],-3.11% [at 19 µM]
same,"viability change, negative = cytotoxic",[7],0.388% [at 19 µM]
Clc1nnc(Cl)c2ccccc12,Potency,[1],inactive
same,Potency,[2],inactive
same,Potency,[3],inactive
same,Potency,[4],inactive
same,Potency,[5],inactive
same,Potency,[6],inactive
same,Potency,[7],inactive
CN(C)Cc1ccccc1O,Potency,[1],inactive
same,Potency,[2],inactive
same,Potency,[3],inactive
same,Potency,[4],inactive
same,Potency,[5],inactive
same,Potency,[6],inactive
same,Potency,[7],inactive
same,Potency,[8],inactive
same,Potency,[9],inactive
same,Potency,[10],inactive
c1cnccn1,Potency,[1],inactive
same,Potency,[2],inactive
same,Potency,[3],inactive
same,Potency,[4],inactive
same,Potency,[5],inactive
same,Potency,[6],inactive
same,Potency,[7],inactive
same,Potency,[10],inactive
NC(=S)NC(N)=S,Potency,[1],inactive
same,Potency,[2],inactive
same,Potency,[3],inactive
same,Potency,[4],inactive
same,Potency,[5],inactive
same,Potency,[6],inactive
same,Potency,[7],inactive
same,Potency,[10],inactive
CCCCCCCCCCCC(=O)OCC(C)OC(=O)CCCCC(=O)O (centres undefined),Potency,[1],inactive
same,Potency,[2],inactive
same,Potency,[3],inactive
same,Potency,[4],inactive
same,Potency,[5],inactive
same,Potency,[6],inactive
same,Potency,[7],inactive
same,Potency,[9],inactive
same,Potency,[10],inactive
C=Cc1cccc(C)c1,Potency,[1],inactive
same,Potency,[2],inactive
same,Potency,[3],inactive
same,Potency,[4],inactive
same,Potency,[5],inactive
same,Potency,[6],inactive
same,Potency,[7],inactive
same,Potency,[10],inactive
O=C(O)c1ccc2cc(C(=O)O)ccc2c1,Potency,[1],inactive
same,Potency,[2],inactive
same,Potency,[3],inactive
same,Potency,[4],inactive
same,Potency,[5],inactive
same,Potency,[6],inactive
same,Potency,[7],inactive
same,Potency,[10],inactive
C=CCCC(=O)/C=C/C1C(C)=CCCC1(C)C (centres undefined),Potency,[1],inactive
same,Potency,[2],inactive
same,Potency,[3],inactive
same,Potency,[4],inactive
same,Potency,[5],inactive
same,Potency,[7],inactive
